According to PubChem BioAssay (Tox21):
Results filed as inconclusive are left out. Where a call stands in place of a potency, no number is given. Calls of active or inactive are those of the source. Unless noted, calls come from the whole dose curve.

Experiments:
[1] = Nuclear factor erythroid 2-related factor 2/antioxidant responsive element (Nrf2/ARE) small molecule agonists: luciferase reporter gene qHTS assay in human keratinocytes (AID 1919969); note: nearly all actives have a fitted effect of over 35% in size; note: potency is the fitted concentration of half-maximal effect
[2] = target: Gonadotropin-releasing hormone receptor (Homo sapiens) (UniProt P30968); assay: Human gonadotropin-releasing hormone receptor (GnRHR) small molecule agonists, calcium flux assay in GnRHR-HEK293 cells (AID 1920063); note: nearly all actives have a fitted effect of over 35% in size; note: potency is the fitted concentration of half-maximal effect
Outline: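 Stable human GnRHR HEK293 line. 18 h plating, then calcium dye for 1 h at 37 C. Agonist-mode compound addition from DMSO stocks; fluorescence monitored 3 min.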

[3] = target: KiSS-1 receptor (Homo sapiens) (UniProt Q969F8); assay: Human kisspeptin (KISS1R) small molecule agonists, calcium flux assay in KISS1R-HEK293 cells (AID 1920064; active = well fitted activation curve with a large enough effect in the repeat runs)
Outline: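 After overnight (18 h) culture at 37 C/5% CO2, human KISS1R-HEK293 cells received calcium dye for 1 h, then test compound; emission at 540 nm (excitation 480 nm) was tracked for 3 min.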

[4] = G protein-coupled receptor (GPCR) small molecule agonists, calcium flux assay: HEK293 wild type cell line counter screen (AID 1920065)
Outline: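 Following 18 h incubation at 37 C/5% CO2, plates got calcium dye for 1 h; compounds, ATP or DMSO were then pinned in and fluorescence followed kinetically (480/540 nm).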

[5] = p53 small molecule agonists, cell-based qHTS assay with human liver microsomes (AID 1963577)
Outline: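 Compounds act here after metabolic activation: human liver microsomes and NADPH, both at 0.5 mg/mL final, were co-added to p53RE-bla cells. Incubation ran 16 h at 37 C, followed by LiveBLAzer detection.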

[6] = p53 small molecule agonists, cell-based qHTS assay with rat liver microsomes (AID 1963578)
Outline: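 Read-out is beta-lactamase reporter fluorescence (LiveBLAzer, 2 h, room temperature, dark) in p53RE-bla cells treated 16 h at 37 C with compound, rat liver microsomes and NADPH, both 0.5 mg/mL final.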

[7] = p53 small molecule agonists, cell-based qHTS assay with human liver microsomes: qHTS cell viability counter screen (AID 1963579); note: nearly all actives have a fitted effect of over 45% in size
Outline: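 Cells carrying the p53 response-element beta-lactamase reporter are treated for 16 h at 37 C with test compounds in the presence of human liver microsomes and NADPH (both 0.5 mg/mL final); ATP-based CellTiter-Glo luminescence then reports viability.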

[8] = p53 small molecule agonists, cell-based qHTS assay with rat liver microsomes: qHTS cell viability counter screen (AID 1963580); note: nearly all actives have a fitted effect of over 45% in size
Outline: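 Luminescent ATP readout (CellTiter-Glo, 30 min at room temperature) reports viability of p53RE-bla HCT-116 cells after 16 h at 37 C with test compounds under metabolic activation by rat liver microsomes and NADPH at 0.5 mg/mL final each.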

[9] = p53 small molecule agonists, cell-based qHTS assay: qHTS cell viability counter screen (AID 1963581); note: nearly all actives have a fitted effect of over 45% in size
Outline: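 qHTS counter screen: 16 h compound exposure at 37 C of p53RE-bla HCT-116 cells (4,000 per well, seeded 5 h prior), cell viability by ATP luminescence.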

[10] = cAMP Responsive Elements (CRE) small molecule agonists, cell-based qHTS assay (AID 1963590)
Outline: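 Test agents in DMSO were incubated 3 h at 37 C/5% CO2 with CRE-bla HEK 293T cells seeded 18 h earlier; LiveBLAzer B/G FRET substrate was added and read after 2 h at room temperature.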

[11] = target: Beta-2 adrenergic receptor (Homo sapiens) (UniProt P07550); assay: Adrenergic beta2 receptor (ADRB2) small molecule antagonists, cell-based qHTS assay (AID 1963592); note: nearly all actives have a fitted effect of over 50% in size; note: potency is the fitted concentration of half-maximal effect
Outline: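 Assay format: CHO-ADRB2 cells, 18-20hr seeding at 37C/5% CO2, then compound plus 1nM isoproterenol agonist mix for 0.5hr RT. Homogeneous time-resolved fluorescence cAMP detection after 1hr, expressed as 665/615 nm ratio.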

[12] = target: D(2) dopamine receptor (Homo sapiens) (UniProt P14416); assay: Dopamine D2 receptor (DRD2) small molecule agonists, cell-based qHTS assay (AID 1963594); note: nearly all actives have a fitted effect of over 35% in size
Outline: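 HEK293 cells stably expressing DRD2 were cultured 24 h at 37 C, then given Ro20-1724 (0.1 mM final) and compounds for 10 min at room temperature. NKH477 (200nM) was then added for 30 min. cAMP was read by HTRF.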

[13] = target: 5-hydroxytryptamine receptor 2A (Homo sapiens) (UniProt P28223); assay: 5-hydroxytryptamine receptor 2A (HTR2A) small molecule antagonists, cell-based qHTS assay (AID 1963586); note: nearly all actives have a fitted effect of over 45% in size; note: potency is the fitted concentration of half-maximal effect
Outline: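 CHO cells stably expressing human HTR2A were plated for 18 h at 37 C, then loaded with calcium dye for 1 h. Compounds were preincubated 5 min at room temperature before DOI (4 nM solution) was added. Kinetic fluorescence was read for 3 min.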

[14] = target: 5-hydroxytryptamine receptor 2A (Homo sapiens) (UniProt P28223); assay: 5-hydroxytryptamine receptor 2A (HTR2A) small molecule agonists, cell-based qHTS assay (AID 1963587); note: nearly all actives have a fitted effect of over 30% in size; note: potency is the fitted concentration of half-maximal effect
Outline: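 HTR2A-CHO cells, plated 18 h at 37 C/5% CO2, dye-loaded 1 h at 37 C; compounds in DMSO added by pin tool (agonist mode). Intracellular calcium flux read as kinetic fluorescence on FDSS over 2 min at 1 s intervals.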

[15] = target: Muscarinic acetylcholine receptor M1 (Homo sapiens) (UniProt P11229); assay: Cholinergic receptor muscarinic 1 (CHRM1) small molecule agonists, cell-based qHTS assay (AID 1963589); note: nearly all actives have a fitted effect of over 35% in size
Outline: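 Kinetic fluorescence (1 s intervals) of calcium-sensitive dye in human M1 CHO cells after compound addition; cells pre-incubated 18 h at 37 C/5% CO2 and dye-loaded 1 h.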

[16] = cAMP Responsive Elements (CRE) small molecule antagonists, cell-based qHTS assay (AID 1963591; active = well fitted inhibition curve with a large enough effect in the signal ratio in the repeat runs, not every such curve was filed as active; the % refers to the signal ratio)
Outline: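 Reporter line CRE-bla HEK 293T in dialyzed-FBS DMEM; cells preincubated 18 h, treated 3 h with compound plus NKH477 (0.25 uM final); LiveBLAzer FRET, 2 h RT.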

[17] = target: Beta-2 adrenergic receptor (Homo sapiens) (UniProt P07550); assay: Adrenergic beta2 receptor (ADRB2) small molecule agonists, cell-based qHTS assay (AID 1963593);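 note: CHO cells stably overexpressing human ADRB2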
Outline: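 CHO cells stably over-expressing ADRB2 were plated overnight at 37C, then dosed with compounds plus a stimulation mix containing 100uM IBMX and 25uM Ro-20-1724 for 0.5hr at room temperature. cAMP was measured by HTRF competition, 1hr.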

[18] = target: D(2) dopamine receptor (Homo sapiens) (UniProt P14416); assay: Dopamine D2 receptor (DRD2) small molecule antagonists, cell-based qHTS assay (AID 1963595; active = well fitted inhibition curve with a large enough effect in the signal ratio in the repeat runs, with a control signal flat; the % refers to the signal ratio)
Outline: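 DRD2-HEK293; 0.1 mM Ro20-1724; cpd 10 min RT; NKH477 200 nM + quinpirole 12 nM, 30 min RT; HTRF cAMP (cAMP-d2/anti-cAMP cryptate), 665/620 nm ratio after 1 h.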

[19] = p53 small molecule agonists, cell-based qHTS assay (AID 1963582; active = well fitted activation curve with a large enough effect in the signal ratio in the repeat runs, not every such curve was filed as active; the % refers to the signal ratio; note: potency is the fitted concentration of half-maximal effect)
Outline: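 Measured: fluorescence from cleaved LiveBLAzer substrate. System: p53RE-bla cells, 16 h compound treatment at 37 C, 2 h substrate step at room temperature.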

[20] = target: Muscarinic acetylcholine receptor M1 (Homo sapiens) (UniProt P11229); assay: Cholinergic receptor muscarinic 1 (CHRM1) small molecule antagonists, cell-based qHTS assay (AID 1963588); note: nearly all actives have a fitted effect of over 40% in size
Outline: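 Compounds were tested at 15 concentrations in three independent runs. Dye-loaded CHRM1-CHO cells were exposed 5 min at room temperature before stimulation by acetylcholine added at 50nM. Intracellular calcium was read kinetically on FDSS for 3 min.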

Sequence of KiSS-1 receptor (Homo sapiens) (Q969F8 whole entry, looked up): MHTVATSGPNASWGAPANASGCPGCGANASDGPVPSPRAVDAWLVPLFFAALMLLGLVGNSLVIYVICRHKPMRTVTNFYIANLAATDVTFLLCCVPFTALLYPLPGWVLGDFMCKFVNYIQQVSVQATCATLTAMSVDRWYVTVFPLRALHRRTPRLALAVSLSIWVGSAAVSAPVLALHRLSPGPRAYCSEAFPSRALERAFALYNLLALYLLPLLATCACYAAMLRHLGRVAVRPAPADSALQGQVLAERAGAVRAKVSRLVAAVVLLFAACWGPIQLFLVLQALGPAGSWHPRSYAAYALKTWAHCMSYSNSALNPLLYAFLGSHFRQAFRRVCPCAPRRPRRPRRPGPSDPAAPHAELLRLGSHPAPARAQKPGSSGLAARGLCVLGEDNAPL
Sequence of Gonadotropin-releasing hormone receptor (Homo sapiens) (P30968 whole entry, looked up): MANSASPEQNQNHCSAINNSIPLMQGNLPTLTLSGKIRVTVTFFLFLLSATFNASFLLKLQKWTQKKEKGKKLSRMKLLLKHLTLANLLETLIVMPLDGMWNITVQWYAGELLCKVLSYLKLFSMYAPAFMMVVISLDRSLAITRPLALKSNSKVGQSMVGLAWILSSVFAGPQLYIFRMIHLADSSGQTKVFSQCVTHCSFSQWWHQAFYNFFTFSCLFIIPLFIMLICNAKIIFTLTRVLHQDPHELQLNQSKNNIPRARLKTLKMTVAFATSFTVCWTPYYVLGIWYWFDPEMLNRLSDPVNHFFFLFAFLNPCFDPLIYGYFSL
Sequence of 5-hydroxytryptamine receptor 2A (Homo sapiens) (P28223 whole entry, looked up): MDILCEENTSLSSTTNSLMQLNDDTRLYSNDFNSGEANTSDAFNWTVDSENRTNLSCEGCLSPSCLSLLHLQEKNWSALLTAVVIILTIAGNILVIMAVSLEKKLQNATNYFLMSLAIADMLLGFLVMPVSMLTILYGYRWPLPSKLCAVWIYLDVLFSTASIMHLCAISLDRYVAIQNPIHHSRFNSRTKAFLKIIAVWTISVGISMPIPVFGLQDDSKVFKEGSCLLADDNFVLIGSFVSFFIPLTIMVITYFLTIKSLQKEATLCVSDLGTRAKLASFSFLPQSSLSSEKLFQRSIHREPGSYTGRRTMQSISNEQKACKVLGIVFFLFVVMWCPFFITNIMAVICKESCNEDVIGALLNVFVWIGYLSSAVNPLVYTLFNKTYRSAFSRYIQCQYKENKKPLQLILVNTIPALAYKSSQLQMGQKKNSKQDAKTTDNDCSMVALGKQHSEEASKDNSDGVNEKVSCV
Sequence of D(2) dopamine receptor (Homo sapiens) (P14416 whole entry, looked up): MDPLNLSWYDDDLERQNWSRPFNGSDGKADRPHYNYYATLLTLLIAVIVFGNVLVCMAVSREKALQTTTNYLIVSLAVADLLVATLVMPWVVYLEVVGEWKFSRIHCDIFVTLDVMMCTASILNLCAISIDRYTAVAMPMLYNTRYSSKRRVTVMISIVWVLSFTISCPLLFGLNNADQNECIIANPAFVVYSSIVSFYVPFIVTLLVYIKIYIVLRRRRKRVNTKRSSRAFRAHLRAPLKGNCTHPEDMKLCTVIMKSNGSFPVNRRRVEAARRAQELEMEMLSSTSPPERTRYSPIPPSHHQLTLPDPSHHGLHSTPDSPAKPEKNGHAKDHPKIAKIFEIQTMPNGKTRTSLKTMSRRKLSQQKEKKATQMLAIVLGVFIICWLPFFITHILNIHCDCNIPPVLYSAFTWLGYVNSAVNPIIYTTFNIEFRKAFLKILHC
Sequence of Muscarinic acetylcholine receptor M1 (Homo sapiens) (P11229 whole entry, looked up): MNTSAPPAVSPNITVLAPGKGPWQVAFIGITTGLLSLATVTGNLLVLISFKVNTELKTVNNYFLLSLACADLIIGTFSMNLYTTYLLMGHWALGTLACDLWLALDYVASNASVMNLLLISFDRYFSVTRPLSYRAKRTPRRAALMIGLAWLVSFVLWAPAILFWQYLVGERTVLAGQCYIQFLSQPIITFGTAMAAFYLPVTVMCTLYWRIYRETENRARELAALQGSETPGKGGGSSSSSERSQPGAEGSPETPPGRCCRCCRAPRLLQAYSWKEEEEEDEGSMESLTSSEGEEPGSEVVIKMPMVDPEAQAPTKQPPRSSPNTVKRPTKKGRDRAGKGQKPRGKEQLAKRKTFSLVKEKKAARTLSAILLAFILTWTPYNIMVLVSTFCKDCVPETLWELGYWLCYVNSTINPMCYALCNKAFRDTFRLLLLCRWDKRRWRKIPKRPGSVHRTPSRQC
Sequence of Beta-2 adrenergic receptor (Homo sapiens) (P07550 whole entry, looked up): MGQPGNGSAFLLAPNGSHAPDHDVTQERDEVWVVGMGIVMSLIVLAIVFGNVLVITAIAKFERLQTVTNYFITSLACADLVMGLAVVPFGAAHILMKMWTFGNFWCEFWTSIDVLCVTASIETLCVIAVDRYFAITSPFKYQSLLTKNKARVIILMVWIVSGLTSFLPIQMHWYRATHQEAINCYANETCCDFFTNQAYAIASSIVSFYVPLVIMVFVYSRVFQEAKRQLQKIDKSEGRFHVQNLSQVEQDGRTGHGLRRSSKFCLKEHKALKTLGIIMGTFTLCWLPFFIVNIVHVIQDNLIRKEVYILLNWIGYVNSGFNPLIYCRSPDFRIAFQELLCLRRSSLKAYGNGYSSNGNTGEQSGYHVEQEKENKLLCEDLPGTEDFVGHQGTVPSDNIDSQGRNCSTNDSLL

SMILES	Potency [1]	Potency [2]	Potency [3]	Potency [4]	Potency [5]	Potency [6]	Potency [7]	Potency [8]	Potency [9]	Potency [10]	Potency [11]	Potency [12]	Potency [13]	Potency [14]	Potency [15]	Potency [16]	Potency [17]	Potency [18]	Potency [19]	Potency [20]
CC(Cl)(Cl)Cl	inactive	inactive	inactive	inactive	inactive	inactive	inactive	inactive	inactive	inactive	inactive	inactive								
O=[N+]([O-])c1ccc(Oc2ccc(C(F)(F)F)cc2[N+](=O)[O-])cc1	48.6 µM (active)	inactive	inactive	inactive	inactive	inactive	inactive	inactive	inactive		inactive	inactive	inactive	inactive	inactive	inactive	inactive	inactive		
ClC1=C(Cl)[C@]2(Cl)[C@H]3[C@H]([C@H]4C=C[C@H]3C4)[C@@]1(Cl)C2(Cl)Cl	19.3 µM (active)	inactive	inactive	inactive	inactive	inactive	inactive	inactive	inactive		inactive	inactive	inactive	inactive	inactive	inactive		inactive	inactive	inactive
COCC(C)N(C(=O)CCl)c1c(C)csc1C (stereo unspecified)	68.6 µM (active)	inactive	inactive	inactive	inactive	inactive	inactive	inactive	inactive	inactive			inactive	inactive	inactive	inactive	inactive	inactive	inactive	inactive
CCC(C)(c1ccc(O)cc1)c1ccc(O)cc1	inactive	inactive	inactive	inactive	inactive	inactive		inactive	inactive	inactive	inactive	inactive	inactive	inactive	inactive	inactive	inactive	inactive		
Cc1cc(C(C)(C)c2cc(C)c(O)c(C)c2)cc(C)c1O	inactive	33.5 µM (active)	inactive	inactive	inactive	inactive						inactive		23.7 µM (active)			inactive			inactive
O=C(c1ccccc1)C(Cl)Cl	27.3 µM (active)	inactive	inactive	inactive	inactive	inactive	inactive		inactive	inactive	inactive	inactive	inactive	inactive	inactive					inactive
CC(=O)/C=C/c1ccc2c(c1)OCO2	61.4 µM (active)	inactive	inactive	inactive	inactive		inactive	inactive	inactive			inactive	inactive	inactive	inactive				41 µM (active)	inactive
COc1cc(OC)nc(NC(=O)NS(=O)(=O)c2ncccc2OCC(F)(F)F)n1	inactive	inactive	inactive	inactive		inactive	inactive	inactive	inactive	inactive	inactive	inactive		inactive		inactive	inactive	inactive	inactive	inactive
CCC(OC(C)=O)C(CC(C)NC)(c1ccccc1)c1ccccc1 (stereo unspecified)	inactive	inactive	inactive	inactive		inactive	inactive	inactive			inactive	inactive	inactive		inactive	inactive	inactive	inactive	inactive	
COc1ccccc1N1CCNCC1	inactive	inactive	inactive	inactive	inactive	inactive		inactive	inactive	inactive	13.3 µM (active)		0.729 µM (active)	1.69 µM (active)	inactive	inactive		inactive	inactive	inactive
O=S1OC[C@@H]2[C@H](CO1)[C@]1(Cl)C(Cl)=C(Cl)[C@@]2(Cl)C1(Cl)Cl (stereo partly specified)	24.3 µM (active)	inactive	inactive	inactive	inactive	inactive		inactive	inactive		inactive	inactive	inactive	inactive	inactive					inactive
CC(C)[C@H](C(=O)O[C@H](C#N)c1cccc(Oc2ccccc2)c1)c1ccc(Cl)cc1	inactive	inactive	inactive	inactive	inactive		inactive	inactive	inactive		inactive	inactive	inactive	inactive	inactive		inactive			inactive
C=CCc1ccc(OC(=O)Cc2ccccc2)c(OC)c1	inactive	inactive	inactive	inactive	inactive		inactive	inactive	inactive	inactive		inactive	inactive	inactive	inactive			inactive	inactive	inactive
O=C(Nc1ccccc1-c1ccc(Cl)cc1)c1cccnc1Cl	68.6 µM (active)	inactive	inactive	inactive	inactive	inactive		inactive						inactive	inactive			inactive		
Clc1ccc(Oc2ccccc2)cc1	inactive	inactive	inactive	inactive	inactive	inactive	inactive		inactive	inactive	inactive			inactive	inactive	inactive	inactive	inactive	inactive	
